# esBAF inh = SWI/SNF esBAF complex inhibition | mouse ES cells, Bmi1-luciferase knock-in reporter, 24 h; 100% = twice the neutral-well signal | reporter increase, % at 12.5 µM | 350,000 compounds, 2% hits | AID 602393; in the data active means activation above about 40%; inconclusive means no clear call, values can overlap the other calls;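 further: 0% = median of the plate's neutral control wells and 100% = double that signal; a rise in the Bmi1 reporter signal indicates esBAF inhibition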
# ssDAF12 agonist = activators of S. stercoralis DAF-12 nuclear receptor | 370,000 compounds, 1% hits | activation, % at 6.8 µM | HEK293 ssDAF-12/GRIP1 lit1-tk-luc reporter, luminescence; % of 3 µM dafachronic acid response;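 active means activation above the mean over all tested compounds plus 3 SD, cut at about 0.9% in these data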;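 further: 0% = DMSO-only wells and 100% = 3 µM delta7-dafachronic acid wells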
# hgDAF-12 ag = activates the H. glycines DAF-12 receptor ligand-binding domain; HEK293 GAL4-hgDAF12 UAS-luciferase reporter, agonist luminescence; normalized to butyrate control; activation, % at 6.8 µM; 370,000 compounds, 1.8% hits; AID 687014;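 active means activation above a cutoff set at the mean of all screened compounds plus 3 SD, cut at about 10% in these data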;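 further: 0% = DMSO wells and 100% = sodium butyrate wells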
# Wnt act = activates Wnt/beta-catenin signaling in a reporter cell assay | activation, % at 9.35 µM | activator, plate reader | 300,000 compounds, 1.2% hits | AID 743398; in the data active means activation above about 30%, passing the limit was not always enough; inconclusive means no clear call, values can overlap the other calls;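 further: 0% = neutral control wells and 100% = positive control wells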
# DAX1 inh = inhibitors of DAX1 repression of SF-1 activated StAR promoter; HEK293T StAR-luciferase reporter, SF-1/DAX-1 repression relief; inhibition, % at 6.8 µM; 370,000 compounds, 1.1% hits;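 active means inhibition above the mean over all tested compounds plus 3 SD, cut at about 3.6% in these data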;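 further: 0% = DAX-1 cells with DMSO and 100% = cells lacking DAX-1 with DMSO; higher inhibition means more luminescence from relief of DAX-1 repression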
# hcDAF-12 act = H. contortus DAF-12 activation, primary screen; AID 652067; activation, % at 6.8 µM; HEK293 hcDAF-12 lit1-tk-luc reporter, luminescence; 0% DMSO, 100% Δ7-dafachronic acid; 370,000 compounds, 1.4% hits;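 active means activation above the mean of all tested compounds plus 3 SD, cut at about 5.5% in these data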;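 further: 100% = response to 3 µM Δ7-dafachronic acid high control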
# The depositor's hits bear a star; ? = inconclusive; nt = no result shown. The list is not random: actives were taken first. Their share in the collection is about 4.2%.
SMILES,esBAF inh,ssDAF12 agonist,hgDAF-12 ag,Wnt act,DAX1 inh,hcDAF-12 act
Cc1ccc(NC(=O)NCc2c(C)nn(C)c2C)cc1Cl,nt,-1,13*,7,4.3*,1
CC(C)CC(OC(=O)c1ccc(Cl)nc1)C(=O)NC1CCCC1 (stereo unspecified),-1,1.1*,-1,1,0,1
O=C(Nc1ccc(NC(=O)C2CCCCC2)nc1)c1cccs1,nt,-1,8,55*,1,0
Cc1ccc(NCc2ccccc2O)cc1,49*,0,4,nt,0,0
O=C(Nc1cccc(-c2ccc(N3CCOCC3)nn2)c1)c1cccc(Cl)c1,71*,-1,4,35*,0,3
Cn1c(SCC(=O)NNC(=O)c2ccccc2O)nnc1-c1ccccc1,22,0,1,-3,1,6.1*
c1ccc(-n2cnnc2SCc2nc3ccccc3s2)cc1,36,1.0*,7,51*,1,5
Cc1cc(C)c(-c2csc(NC(=O)C3=COCCO3)n2)c(C)c1,29,-1,-4,0,-3,-2
Cc1cccc(CNC(=O)c2ccc3nc(Cc4ccccc4F)oc3c2)n1,-1,0,11*,23,3.7*,2
O=C(Nc1nc2ccc(Cl)cc2s1)C1CC1,nt,-2,1,60*,0,1
N#Cc1cnc(Nc2nc3ccccc3o2)nc1-c1ccccc1,36,-1,-1,nt,-1,0
COc1ccc(S(=O)(=O)N(C)C[C@H]2Oc3ccc(NC(=O)c4ccncc4)cc3C(=O)N([C@H](C)CO)C[C@@H]2C)cc1,0,2.6*,-1,-3,1,-1
COc1ccc(-c2ccc3c(c2)[C@H]2[C@H](CCN2C(=O)Cc2ccccc2)[C@H](CO)N3C)cc1,1,nt,nt,nt,nt,nt
Cc1ccc(NC(=O)C(SCC(=O)O)c2ccccc2)cc1C (stereo unspecified),nt,-1,1,11,1,-2
CC(C)NC(=O)CSc1nc(-c2ccccc2)cs1,nt,-1,11*,10,3,1
CN1C[C@H]2[C@@H](c3ccccc31)[C@H](CO)N2C(=O)Nc1ccccc1,3,nt,nt,nt,nt,nt
CCOc1ccc(OCCN2C(=O)c3ccccc3C2=O)cc1,63*,-1,-2,2,0,-2
CC(NS(=O)(=O)c1cccc(Cl)c1)C(=O)Nc1ccc(-c2nc3ccccc3s2)cc1 (stereo unspecified),22,-1,3,-1,1,1
CCCC(=O)Nc1ccc2c(c1)C(=O)N(C)[C@@H]1CC[C@@H](CC(=O)NCCOC)O[C@@H]1CO2,-2,nt,nt,nt,nt,nt
COc1cccc(NC(=O)c2nn(C)cc2Br)c1,55*,-1,4,nt,0,0
CCc1ccc(OC(=O)Nc2ccccc2)cc1,-5,1,11*,23,2,6.2*
COc1ccc(NC(=O)Nc2ccc3c(c2)C(=O)N([C@H](C)CO)C[C@@H](C)[C@H](CN(C)S(C)(=O)=O)OCCCC[C@H](C)O3)cc1,9,nt,nt,nt,nt,nt
O=C1Nc2ccc(F)cc2C12Nc1ccccc1-c1nnc(SCc3ccccc3)nc1O2 (stereo unspecified),24,-1,0,-1,0,5.6*
COc1ccc(/C(C)=N/Nc2cccc(C(=O)O)c2)cc1OC,53*,-1,7,5,2,2
C[C@H]1CCCCO[C@H](CN(C)Cc2ccncc2)[C@@H](C)CN([C@@H](C)CO)C(=O)c2cc(NC(=O)CCCN(C)C)ccc2O1,-8,nt,nt,nt,nt,nt
SMILES,esBAF inh,ssDAF12 agonist,hgDAF-12 ag,Wnt act,DAX1 inh,hcDAF-12 act
COc1ccc(-c2coc3cc(O)c(OC)cc3c2=O)cc1,23,0,10,9,0,1
O=C(CSc1nnc(-c2cccs2)o1)c1cccs1,104*,-1,6,nt,1,2
CN(C(=O)c1ccco1)c1nc(-c2ccc(Cl)cc2)cs1,35,-1,2,9,0,1
Cc1ccc(CSc2nnc(-c3ccc(NS(=O)(=O)c4ccccc4)cc3)o2)cc1,nt,1.7*,-1,-3,0,-4
COc1ccc(C2=NN(c3ccccc3)C(c3ccc(OC)c(OC)c3)C2)cc1 (stereo unspecified),47*,-1,3,5,1,0
O=c1nc2sc3ccccc3n2c(=O)n1-c1cccc(Cl)c1,76*,nt,nt,nt,nt,nt
CCOc1c2ccc(C(=O)NCCc3cccs3)cc2nn1CC,45*,0,12*,32*,3,3
CC(=O)Nc1nonc1NC(=O)c1ccc(C(C)(C)C)cc1,32,-1,8,55*,2,1
O=C(Nc1ccc(F)cc1)N[C@H]1CC[C@H](CC(=O)N2CCOCC2)O[C@H]1CO,1,nt,nt,nt,nt,nt
Cc1csc(SCC(=O)c2cc(C)n(Cc3cccs3)c2C)n1,-71,-2,-9,nt,-3,-3
Cc1cc(OCc2cc(C(=O)N(C)CCc3cnn(C)c3)no2)cc(C)c1Cl,74*,-1,7,0,4.2*,1
Cc1cccc(C(=O)Nc2scc(-c3ccc(Br)cc3)c2C(=O)O)c1,nt,-2,1,7,0,-2
COc1ccc(CN(C)C[C@H]2OCCCC[C@H](C)Oc3ccc(NS(=O)(=O)c4ccccc4)cc3C(=O)N([C@H](C)CO)C[C@H]2C)cc1,2,nt,nt,nt,nt,nt
COc1ccc(-c2cc3nc(CCl)[nH]c(=O)c3s2)cc1,-68,0,12*,8,3,5.9*
O=C(Nc1ccc(Br)c(Cl)c1)c1ccco1,52*,0,11*,nt,1,4
O=c1c2ccccc2ncn1CCOc1ccccc1[N+](=O)[O-],67*,-1,10,4,2,1
c1ccc(CSc2snnc2-c2ccccc2)cc1,?,-1,2,nt,0,-1
COc1ccc(-c2nnc(SCC#N)o2)cc1,8,-1,-1,8,1,-2
CCc1ccc(-c2csc(NC(=O)C3=COCCO3)n2)cc1,75*,0,5,?,4.2*,2
COc1ccc2[nH]c(-c3ccccc3)cc2c1,?,0,9,46*,2,6.1*
COc1ccccc1NC(=O)c1csc2c1CCCC2,nt,0,4,15,0,-1
CN1C(=O)c2cc(NC(=O)C3CCOCC3)ccc2OC[C@@H]2O[C@H](CC(=O)O)CC[C@@H]21,-6,nt,nt,nt,nt,nt
CO[C@H]1CN(C)C(=O)c2cc(NC(=O)c3ccccc3F)ccc2OC[C@@H](C)N(CC2CCOCC2)C[C@@H]1C,1,nt,nt,nt,nt,nt
Cc1cc2c(cc1C)C(c1ccccc1Br)CC(=O)N2 (stereo unspecified),2,0,1,-1,0,0
COc1cccc2c1nc(C)c1cc(C)oc12,18,0,6,nt,0,0

# Compound activity (PubChem BioAssay)
